Source: PubChem BioAssay (National Center for Advancing Translational Sciences (NCATS))
This is a sample that favours compounds with a hit; in the whole collection about 21% have one here.
HCMV inh: human cytomegalovirus inhibition; AID 1259415; HFF cells, HCMV-luciferase reporter, 72 h; hits give low values; 4.5% of 410,000 active; activity change, negative = inhibition, % at 57.5 µM; in the data active = activity change below about -60%; inconclusive = no clear call, values can overlap the other calls; inactive = above about -39%; note: % is set by controls: 0 for no effect and ±100 for the full control effect
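Screen run at 2 compound doses on HFFs infected with reporter HCMV, MOI 1 PFU/cell. Luciferase activity from cell lysates at 72 h post infection gave inhibition relative to buffer-only and Salinomycin wells.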
Pf growth 96h: P. falciparum growth inhibition at 96 hour, primary screen for plastid delayed-death inhibitors | P. falciparum luciferase reporter growth, 96 h | Potency, µM (titrated, usually from 28.7 µM), for the others: top-dose activity change, negative = inhibition, hits mostly inhibitors | 6.9% of 320,000 active; note: potency is the fitted concentration of half-maximal effect; % is set by controls: 0 for no effect and ±100 for the full control effect
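Two-generation exposure (96 h) targets delayed-death phenotype. Reporter parasites carrying integrated firefly luciferase, in red cells at 2% hematocrit and 0.05% parasitemia final, kept at 37 C, 5% CO2; luminescence loss indicates inhibition.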
HCV inhibitor: blocks hepatitis C virus; Huh7.5.1 HCVcc-Cre infection, luciferase reporter, 44 h; Potency, µM (titrated, usually from 41.8 µM), for the others: at the top dose activity change, negative = inhibition, actives largely listed as inhibitors; 3.4% of 340,000 active; AID 651820; note: potency is the fitted concentration of half-maximal effect; % is set by controls: 0 for no effect and ±100 for the full control effect
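Antiviral activity was scored by luciferase reporter output from cells infected with HCVcc-Cre (~0.5 moi) in presence of compound, 44 h infection period, cells seeded 1,000/well 4 h prior.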
Pf growth 48h: inhibits P. falciparum growth in the first generation, 48 h; Potency, µM (doses to about 28.7 µM), for inactives: at the top dose activity change, negative = inhibition, actives largely listed as inhibitors; P. falciparum luciferase growth in erythrocytes, 48 h; 5.9% of 310,000 active; note: potency is the fitted concentration of half-maximal effect; % is set by controls: 0 for no effect and ±100 for the full control effect
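Luminescence readout; reporter = integrated firefly luciferase in P. falciparum. RBC culture at 2% hematocrit, 0.1% parasitemia final, 37 C/5% CO2; decreased signal taken as growth inhibition.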
Shiga toxin inh: Shiga toxin inhibition; Vero cells, Shiga toxin protein synthesis inhibition reporter; 9.2% of 290,000 active; inhibition, % at 38.7 µM; AID 2315; in the data active = inhibition mostly above about 28%, no sharp cut-off; inactive = mostly below about 43%; note: 0% is about no effect
CHX counter: counter-screen for Shiga toxin inhibitors: cycloheximide protein synthesis inhibition | cell reporter, cycloheximide protein synthesis inhibition counterscreen | max response, % | 12% of 300,000 active | AID 2314; in the data active = max response mostly above about 13%, no sharp cut-off; inactive = mostly below about 14%; note: read at 38.3 µM for the half of the compounds with a filed dose; 0% is about no effect
Numbers without * were called inactive; i = inactive; u = inconclusive; x = no result shown; + = active, no number; [ ] = another dose, or the depositor's remark. Unless noted, calls come from the whole dose curve; as a rule, active = well fitted inhibition curve with a large enough effect; inconclusive = small, poorly fitted or top-dose-only effect, or another doubt; inactive = no such curve, though single readings can be large or run the other way.

SMILES	HCMV inh	Pf growth 96h	HCV inhibitor	Pf growth 48h	Shiga toxin inh	CHX counter
C#CCOCCOCCOCCNc1nc(N2CCN(C(=O)Cn3cc(CC(C)O)nn3)CC2)nc(N2CCN(C(=O)[C@H](CCCCN)n3cc(CC(C)O)nn3)CC2)n1 (some centres undefined)	9.1	x	2.8%[8.37 µM]	x	x	x
O=C1CC(c2ccccc2)Cc2nc(N3CCc4ccccc43)ncc21 (centres undefined)	9.4	x	2.6%	x	x	x
Cc1oc(-c2ccc(C(=O)NCCc3ccc(Cl)cc3)cc2)nc1CSc1ccccc1	-17.2	x	x	x	x	x
C/C(=N\Nc1ccc(F)cc1F)c1ccc(F)cc1	x	20.8%	x	9.7%	-13.8	-2.2
CCNC(=S)N(CCc1c(C)[nH]c2ccc(C)cc12)Cc1cc(OC)c(OC)c(OC)c1	29.8	u	u	u	-17.5	-2.0
Cc1c(C(=O)N2CCC[C@H]2C(N)=O)oc2c(F)cccc12	52.7	159.0%	3.8%	12.8%	19.9	28.6*
COC(=O)C1=CN(Cc2ccccc2)C=C(C(=O)OC)C1c1ccc(OC)c(OC)c1	27.1	0.0%	u	u	-7.8	-1.2
Cc1nn(C)cc1CNCc1ccc(OCC(O)CN(C)Cc2ccccc2)cc1 (centres undefined)	1.5	-9.1%	u	u	4.3	-3.1
COc1ccccc1CNS(=O)(=O)c1ccc(NC(C)=O)cc1	u	0.0%	13.6%	5.4%	-0.5	-1.0
O=C(CCc1nnc(CCCc2ccccc2)o1)NC(C1CC1)C1CC1	29.1	24.2%	-12.0%	23.8%	55.2*	33.4*
CCCCN(CC)CCCNC(=O)c1csc2c1CCCCC2	u	u	35.5µM*	-3.6%	28.2	0.8
Cc1cccc(N=C2c3cc([N+](=O)[O-])ccc3-c3c2cc([N+](=O)[O-])cc3[N+](=O)[O-])c1	15.7	x	7.08µM*	x	x	x
Cn1cccc1C(=O)NCCc1ccc(Cl)cc1	24.2	86.6%	-10.4%	75.2%	124.8*	46.1*
C/C(=N\NS(=O)(=O)c1ccc([N+](=O)[O-])cc1)c1ccc(NC(=O)c2ccco2)cc1	41.3	17.1%	u	223.8%	77.7	24.7*
Cc1ccc(S(=O)(=O)Nc2cc(C(F)(F)F)ccc2N2CCOCC2)cc1C	-36.3	u	14.9%	3.29µM*	2.6	-2.1
Cn1nc(-c2ccccc2)c(CSc2ccccc2)c1Cl	-12.7	9.28µM*	u	x	25.6	2.2
O=C(Nc1ccc2c(c1)OCO2)c1ccc(CN2CCOCC2)cc1	44.1	0.1%	u	35.0%	59.8*	39.7*
Cc1cc(C(=O)N2CCN(c3ccc([N+](=O)[O-])cc3)CC2)no1	0.3	135.6%	12.6%	-4.9%	-2.5	-1.6
CCCCc1ccc(NC(=O)c2cc3c(=O)n4ccccc4nc3s2)cc1	-22.3	x	x	x	x	x
O=C(N/N=C/c1c(O)n(CCc2ccc(F)cc2)c(=O)[nH]c1=O)c1ccncc1	1.2	u	5.4%	5.4%	-1.1	15.4
c1ccc(Cc2c(C3CCCCC3)nc3c4ccccc4ccn23)cc1	118.3	x	x	x	x	x
O=C(c1cc2ccccc2[nH]1)N1CCOCC1	77.0	37.7%	2.9%	34.4%	+	19.2*
N=C1C(c2nc(-c3ccc(Cl)cc3)cs2)=C(O)CN1NC(=O)c1ccc(O)cc1	0.0	-19.1%	3.5%	-29.4%	24.6	23.4*
O=C(NC(=S)Nc1nc(-c2ccc(Br)cc2)cs1)c1ccco1	u	4.4%	2.4%	29.1%	25.5	0.7
CCOC(CNC(=O)CN1C(=O)COc2ccc(S(=O)(=O)N3CCOCC3)cc21)OCC	+	-1.3%	13.7%	19.9%	-5.6	-3.5
CSc1nsc(SCC(=O)Nc2nc3ccc(C)cc3s2)n1	41.0	92.0%	-22.2%	34.4%	34.0	20.0*
C=CCC1CCCC(=O)N2CCCC12 (centres undefined)	1.1	x	12.1%	x	i	-3.7
